The source of these data is PubChem BioAssay (NCI).

Compounds without any hit were thinned out: in the full panel of roughly 79,000, 15% have a hit. A number with no mark means an inactive call. Calls of active or inactive are those of the source. Cut-off read from the data, not from the text of the source: active = growth inhibition above about 70%; inactive = the rest.

A short description of assay [1]: NCI Yeast Anticancer Drug Screen. Data for the rad50 strain (AID 155).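 Note: 0% = growth of vehicle-only cultures of the same strain.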 The conditions noted are these: S. cerevisiae rad50 strain growth inhibition; at 50.0 µM; active compounds read high. In outline:
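Cells are treated with compound, grown, and their growth is then scored against vehicle-only cultures of the same repair-deficient yeast strain.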

Assay [2] can be described thus: NCI Yeast Anticancer Drug Screen. Data for the sgs1 mgt1 strain (AID 161).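 Note: 0% = growth of cultures given vehicle only.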 The conditions noted are these: S. cerevisiae sgs1 mgt1 strain, at 50.0 µM, active compounds read high. In outline: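 Read-out: growth inhibition vs vehicle controls. Cells: mutant yeast strain deficient in DNA damage repair.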
Assay [3] in a line: NCI Yeast Anticancer Drug Screen. Data for the cln2 rad14 strain (AID 165).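 Note: 0% = growth equal to vehicle treated cultures.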 The conditions noted are these: S. cerevisiae cln2 rad14 strain, at 50.0 µM, active compounds read high. In outline: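 cln2 rad14 yeast strain; compound exposure; growth inhibition read vs vehicle controls.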
The nature of assay [4]: NCI Yeast Anticancer Drug Screen. Data for the bub3 strain (AID 167). The conditions noted are these: S. cerevisiae bub3 mutant strain, at 50.0 µM, active compounds read high. In outline: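 Part of a panel of yeast mutants defective in DNA damage repair or cell cycle regulation. Each strain is grown with compound, and inhibition is calculated relative to solvent-treated cultures.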

Assay [5] is described as follows: NCI Yeast Anticancer Drug Screen. Data for the mlh1 rad18 strain (AID 175). The conditions noted are these: S. cerevisiae mlh1 rad18 strain growth inhibition; at 50.0 µM; active compounds read high. The gist of the method:
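Yeast w/ defined DNA-repair lesions; compound exposure; growth vs vehicle controls → % inhibition.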

The nature of assay [6]: NCI Yeast Anticancer Drug Screen. Data for the mec2-1 strain (AID 157). The conditions noted are these: S. cerevisiae mec2-1 strain, at 50.0 µM, active compounds read high. The gist of the method:
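Yeast mec2-1 mutant treated with compound. Readout: growth inhibition vs vehicle controls.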

`O=[N+]([O-])c1ccc(P(=O)(Nc2ccc(Cl)cc2)Nc2ccc(Cl)cc2)cc1`: the growth inhibition in assay [1] was 95.7% (active); in assay [2] it was 95.1% (active); in assay [3], 91.8% (active); in assay [4], 94.8% (active); in assay [5], 97.1% (active).
The matching figures for `C1=CC(=C(c2ccccc2)c2ccccc2)C=C1`: -17.1%, -4.5%, -19.2%, -2.75% and -1.9%.
Consider `COc1ccc(/C=c2/s/c(=C(\C#N)c3nc4ccccc4[nH]3)n(-c3ccccc3)c2=O)cc1`, for which the growth inhibition in assay [1] is 4%; in assay [2] it was -6.4%; in assay [3], 13.9%; in assay [4], -17.6%; in assay [5] it was 13.2%.
The matching figures for `COc1ccc(C2CC(=O)Oc3ccccc3O2)cc1` (centres undefined): 39%, 32.2%, 27.9%, 23.6% and 38.1%.
The like results for `COc1cc2[nH]c(-c3ccccc3)cc(=O)c2c(OC)c1OC` were, in that order, -11.3%, -8%, 0.25%, 8.85% and 3.35%.
As for `CCCC(=O)OCC(C)(C)COC(=O)CCC`, the growth inhibition in assay [1] was -5.65%; in assay [6] it was -13.2%; in assay [4] it was 16%; in assay [5] it was 6.6%.
As to `CCCCCCCCCCCCCCCC[N+](C)(C)CCN=[N+]=[N-]`, the growth inhibition is 99.4% (active) in assay [1]; 99.7% (active) in assay [2]; 99.2% (active) in assay [3]; 99.5% (active) in assay [4]; 99.5% (active) in assay [5].
On to `CCCCCCCCCCCCCCCCCCCOc1ccc(OCCCCCCCCCC)cc1`, for which the growth inhibition in assay [1] was 33.9%; in assay [2] it was 24.6%; in assay [3] it was -10.4%; in assay [4] it was 0.2%; in assay [5], 7.15%.
As for `O=C(O)C1C2C3CCC(C3)C12` (centres undefined), the growth inhibition in assay [1] is 2.7%; in assay [2], 8.2%; in assay [3], 34.6%; in assay [4], -4.9%; in assay [5] it was 1.95%.
The matching figures for `CC(=O)Oc1cccc2c1C(=O)C1CC(O)C3(C=O)OC(C)(C)OC2(C)C13` (centres undefined): 8.45%, 5.95%, 4.7%, -3.45% and 3.6%.
With `COc1ccccc1NC(=O)c1nc2ccc([N+](=O)[O-])cc2nc1C`, the growth inhibition in assay [1] was 21.4%; in assay [2], 1.65%; in assay [3], 15.4%; in assay [4], 33.9%; in assay [5], 20.4%.
Take `CCC(=O)N(C)c1ccccc1`: the growth inhibition in assay [1] is 22.4%; in assay [2] it was 0.75%; in assay [3], 12.2%; in assay [4] it was -0.35%; in assay [5], -23.4%.
The matching figures for `O=C(O)C1Cc2c([nH]c3ccccc23)C(c2ccccc2)N1` (centres undefined): 1.3%, 10.8%, -56.6%, -16.8% and 14.4%.
The matching figures for `COC1=CC(=O)O/C1=C(\OC)C1OC1c1ccccc1` (centres undefined): -4%, 2.9%, -1.35%, -6.5% and -24.9%.
Consider `O=C(/C=C/c1ccc(O)cc1)c1ccc(Cl)cc1`, for which the growth inhibition in assay [1] was -17.7%; in assay [2], -18.6%; in assay [3] it was -36.9%; in assay [4], 20.4%; in assay [5], -16.4%.
For `Nc1ccc(C(=O)NN2C(=O)C(Cl)C2c2cccc(O)c2)cc1` (centres undefined), the growth inhibition in assay [1] was -4.45%; in assay [2], -35.1%; in assay [3] it was -14.2%; in assay [4] it was 4.3%; in assay [5] it was -6.55%.
On to `COc1ccc(C=Nc2c(N)[nH]c(=S)[nH]c2=O)cc1`, for which the growth inhibition in assay [1] was -15%; in assay [2] it was -4.15%; in assay [3], 0.7%; in assay [4] it was -27.8%; in assay [5] it was -51.7%.
The matching figures for `COC(=O)c1cc([N+](=O)[O-])cc2ccccc12`: 35.8%, 19.1%, 11.3%, 23.1% and 0.65%.
The like results for `N#CSCCOCCOC(=O)NC1CCCCC1` were, in that order, 10.2%, 14.7%, 5.25%, 16.2% and 14.6%.
The matching figures for `C(=C/c1ccc(-c2ccccc2)cc1)/c1ccc(-c2ccccc2)cc1`: -4.5%, 11.2%, -23.3%, 24.4% and -2.45%.
Turning to `Cn1c(=S)[nH]c2cc(Cl)c(Cl)cc21`, the growth inhibition in assay [1] is 17.4%; in assay [2], 0.55%; in assay [3], -21.7%; in assay [4], -14.7%; in assay [5], 20.4%.
The matching figures for `CC(c1ccc([N+](=O)[O-])cc1)n1cnc2c(N(CCO)CCO)ncnc21` (centres undefined): 6.3%, -13.7%, -3.7%, -12.2% and -0.5%.
The matching figures for `CC(=O)/C=C1\N(C)c2ccccc2C1(C)C`: 2.1%, -2.05%, -8.55%, -2.9% and -10.9%.
